Source: publication PMC4336329 (PLoS ONE, 2015)
Out of some 310,000 compounds screened, about 2,200 (0.71%) showed an effect of 50% or more. Effects have a minus sign here. Only a selection was taken, and strong results are over-represented in it overall.

Target: human ether-à-go-go-related gene (hERG) potassium channel (human, UniProt Q12809)
Test: primary screen, population patch clamp on CHO cells stably expressing hERG; higher = less effect of the substance

human ether-à-go-go-related gene (hERG) potassium channel, sequence (Q12809 whole entry, looked up): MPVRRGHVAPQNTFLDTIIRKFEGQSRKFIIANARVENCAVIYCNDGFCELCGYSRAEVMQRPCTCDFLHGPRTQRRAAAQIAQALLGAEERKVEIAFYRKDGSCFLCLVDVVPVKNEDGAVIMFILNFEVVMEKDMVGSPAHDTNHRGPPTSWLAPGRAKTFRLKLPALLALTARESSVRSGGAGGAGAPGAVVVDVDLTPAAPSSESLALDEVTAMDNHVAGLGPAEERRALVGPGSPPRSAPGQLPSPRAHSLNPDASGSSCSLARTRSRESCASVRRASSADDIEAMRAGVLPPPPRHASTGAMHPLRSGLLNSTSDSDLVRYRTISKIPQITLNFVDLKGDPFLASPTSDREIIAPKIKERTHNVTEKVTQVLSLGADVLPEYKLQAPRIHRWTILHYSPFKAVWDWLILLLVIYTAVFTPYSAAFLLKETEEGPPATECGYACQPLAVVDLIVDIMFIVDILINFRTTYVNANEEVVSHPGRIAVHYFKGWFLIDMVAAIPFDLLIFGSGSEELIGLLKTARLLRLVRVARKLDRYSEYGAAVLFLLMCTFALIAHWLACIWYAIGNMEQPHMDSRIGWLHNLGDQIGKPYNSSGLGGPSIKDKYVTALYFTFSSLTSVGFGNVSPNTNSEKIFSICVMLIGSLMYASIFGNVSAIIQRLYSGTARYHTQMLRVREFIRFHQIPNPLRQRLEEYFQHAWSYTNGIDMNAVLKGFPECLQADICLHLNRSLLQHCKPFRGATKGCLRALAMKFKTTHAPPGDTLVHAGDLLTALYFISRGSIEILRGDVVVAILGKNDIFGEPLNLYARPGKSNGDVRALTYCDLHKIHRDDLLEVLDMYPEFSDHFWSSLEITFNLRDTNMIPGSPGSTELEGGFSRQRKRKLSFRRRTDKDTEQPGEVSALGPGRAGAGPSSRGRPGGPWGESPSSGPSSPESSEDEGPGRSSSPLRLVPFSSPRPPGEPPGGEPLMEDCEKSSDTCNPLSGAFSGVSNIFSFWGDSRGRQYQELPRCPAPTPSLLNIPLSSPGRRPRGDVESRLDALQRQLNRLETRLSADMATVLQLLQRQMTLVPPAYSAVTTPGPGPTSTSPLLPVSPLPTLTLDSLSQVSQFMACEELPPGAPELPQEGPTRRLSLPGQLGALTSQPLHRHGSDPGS

SMILES	hERG current change (%, negative = inhibition) at 1uM
Cc1cccc(OCC(O)Cn2c(=N)n(CCN3CCOCC3)c3ccccc32)c1.Cl (stereo not drawn)	-8.29%
COc1ccc(CC(=O)NNS(=O)(=O)c2ccc([N+](=O)[O-])cc2)cc1OC	16%
O=c1[nH]c(CN2CCN(C/C=C/c3ccccc3)CC2)nc2cc(Cl)ccc12	-108%
CC[C@@]12C(=O)N(c3cccc(Br)c3)C(=O)N1[C@H](c1ccc(Cl)cc1)[C@@H]1C(=O)N(C3CCCCC3)C(=O)[C@@H]12	6.83%
O=C(CCc1ccccc1)Nc1ccnn1C1CCN(C/C=C/c2ccccc2)CC1	-24.2%
Cc1c(NC(=O)c2ccc(S(=O)(=O)N3CCOCC3)cc2)cccc1[N+](=O)[O-]	7.56%
COc1ccc(Nc2nnc(SCC(=O)N3CCCC3)s2)cc1	7.15%
Br.CC1(C(=O)CSc2n[nH]c(-c3ccccc3Cl)n2)CCC(=O)O1 (stereo not drawn)	8.24%
Cc1ccc(CCNC(=O)C2CCN(S(=O)(=O)N3CCC4(CC3)OCCO4)CC2)cc1	9.02%
COc1ccc(C(=O)N/C(=C/c2ccc(Cl)cc2)C(=O)NCc2ccncc2)cc1	-38.4%
Cc1cc(C)nc(/N=C(\N)Nc2ccc(-c3ccccc3)cc2)n1	-59.8%
COc1ccc(-c2nc3cc(C)ccn3c2NCC2CCCO2)cc1OC.Cl (stereo not drawn)	-55.3%
O=C(O)c1ccc(S(=O)(=O)c2ccc3c(c2)C(=O)N(NC(=O)c2ccncc2)C3=O)cc1	5.01%
CN(C)c1ccc(/C=C(\NC(=O)c2ccccc2)C(=O)NCCN2CCOCC2)cc1	8%
Cc1cccc(OC(=O)NCCOC(=O)N(O)c2ccc(Cl)cc2)c1	1.04%
COc1ccc(NC(=O)CSc2nc3ccccc3c(=O)n2CCCN2CCOCC2)c(OC)c1	1.25%
CCCCN1C(Nc2ccccc2)=NC[C@@H]1Cc1ccccc1	-44.2%
COc1ccc(-n2c(SCC(=O)NCc3cccs3)nnc2-c2ccoc2C)cc1	-55.9%
CCOc1ccc2nc(N3CCC(C(=O)N4CCN(C(=O)c5ccco5)CC4)CC3)sc2c1	-89.3%
CCC(=O)Nc1ccc(-c2nnc(SCC(=O)NCC3CCCO3)n2C)cc1 (stereo not drawn)	14.4%
O=C(CN1CCN(Cc2ccccc2)CC1)Nc1ccc(Cl)cc1	-32.3%

SMILES	hERG current change (%, negative = inhibition) at 1uM
Cc1cccc(CSc2ccc3nnc(-c4cccnc4)n3n2)c1	-16%
COC(=O)C1CCN(C(=O)/C=C/c2ccccc2)CC1	11.1%
CCCOc1ccccc1N/C(N)=N/c1nc(C)cc(C)n1	-59.4%
CCOC(=O)C1CCCN(C/C=C/c2ccccc2[N+](=O)[O-])C1 (stereo not drawn)	-42.6%
O=C(CN1CCN(C(=O)c2cncn2-c2ccc(F)cc2)CC1)Nc1ccccc1C(F)(F)F	-68.3%
Cc1c(C(=O)NCCCN2CCOCC2)sc2nc(-c3ccc(F)cc3)cn12	-16.8%
Cc1ccc(OCC(=O)Nc2ccc3c(c2)nc(CCN2CCCCC2)n3C)cc1	-60%
Cc1cc(Cl)c2oc(C(=O)N3CCN(c4cccc(C)n4)CC3)c(C)c2c1	14%
c1ccc(CN2CCC(Nc3ncnc4sccc34)CC2)cc1	-31.2%
C/C(CC(=O)Nc1ccc(F)cc1)=N\NC(=O)Cc1csc(N)n1	16.1%
OCC1(Cc2ccc(F)cc2F)CCCN(CCCc2ccccc2)C1 (stereo not drawn)	-56.1%
COc1cc(CCC(=O)N2CCN(c3ccccc3)CC2)cc(OC)c1OC	-0.0932%
N#Cc1ccc(/C=C/C(=O)c2ccco2)cc1	5.85%
COc1ccc(CCNC(=O)c2cccc([N+](=O)[O-])c2)cc1OC	3.3%
Fc1cccc(C2NC(=S)NC3=C2N2CCC3CC2)c1 (stereo not drawn)	1.79%
CC(=O)Nc1ccc2c(c1)nc(CCN1CCN(c3ccccn3)CC1)n2C	12%
O=C(O)c1cccc(NC(=S)NC(=O)c2cncc(Br)c2)c1	8.81%
O=C(Nc1ccc(-n2ccc(C(F)(F)F)n2)cc1)Nc1cccc(Cl)c1	11.3%
CCSc1nc2sc3c(c2c(=O)[nH]1)CC(C)(CC)OC3 (stereo not drawn)	18.7%
CCCCC(=O)Nc1cccc(NC(=O)c2cccnc2Cl)c1	6.85%
COc1ccc2cc(C(=O)C3CCCN(Cc4cccc(C)n4)C3)ccc2c1 (stereo not drawn)	11.2%
